# Data from PubChem BioAssay.
# Several values for one entry are separate records, joined by “and”; a condition that tells them apart may be missing. Equal values may be shown once. Inconclusive results are not listed. For part of these data: Measured potencies and affinities stand elsewhere. Activity calls are given as the source filed them. Unless noted, how the calls were made is not given here.
# What was measured:
# [1] = liver-stage malaria parasite growth inhibition, primary screen, cell-based, HepG2, luciferase luminescence, HepG2 viability (AID 624349; in the data active means parasite load remaining mostly below about 12%, no sharp cut-off; inactive means mostly above about 10%;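 further: 100% = mean of DMSO negative control wells on the same plate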); conditions: P. berghei liver stage in HepG2, luciferase luminescence, concentration not given here; parasite load remaining: stronger effect = lower value; viability: measured here: HepG2 viability without parasites
# [2] = differential killing of epithelial or mesenchymal cells, primary screen, imaging, PC-3E GFP, TEM4-18 mCherry, co-culture (AID 1345086;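 active means compounds killing one labelled cell type while sparing the other, by normalised counts and ratio limits, not self-fluorescent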;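 on all read-outs here: cells exposed to compound for 72 h before imaging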;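 on red/green cell ratio (normalised): normalised mesenchymal count divided by normalised epithelial count so high means epithelial killing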); conditions: imaging cell counts, at 1 µM; for red/green cell ratio (normalised): actives lie on both sides
# [3] = sensitizers of A549 cells to miR-34 induction, primary screen, imaging, A549 dox-inducible miR-34, nuclei and caspase counts (AID 1347080;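 active means compounds whose cell count with miR-34 switched on is under 0.7 times the count with it off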); conditions: A549 miR-34 inducible, Hoechst nuclei count, 48 h
# [4] = circadian clock period modulators, cell-based, LOPAC library, luminescence reporter (AID 2774); conditions: circadian reporter cells, at 7 µM, actives lie on both sides;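 further: values are relative to mean of DMSO wells on each plate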
# [5] = hESC survival regulators, cell-based (AID 493140); conditions: human embryonic stem cell survival screen; stronger effect = higher value;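 further: cells exposed to compounds for four days before counting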
# [6] = tested on: Hepatitis C virus NS3 helicase; test: HCV NS3 helicase inhibitors, primary screen, biochemical, fluorescence polarization, LOPAC1280 library (AID 687035; in the data active means inhibition above about 37%); conditions: Purified HCV NS3 helicase, Cy5-dT15 ssDNA binding fluorescence polarization; stronger effect = higher value; concentration not given here
# [7] = Cy5 fluorescence quenching or enhancement artefacts, artefact control for HCV NS3 helicase inhibitor project, biochemical, LOPAC1280 (AID 687037); conditions: Cy5-DNA-NS3h complex fluorescence interference counterscreen
# [8] = tested on: Aerobactin synthetase IucA (Klebsiella pneumoniae); test: IucA aerobactin synthetase inhibitors, biochemical, Tocris library, absorbance (AID 1345561); conditions: purified IucA enzyme assay, absorbance (OD) read-out; stronger effect = lower value;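 tested at 8 µM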;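 further: 100% = enzyme without compound and 0% = no enzyme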
# [9] = tested on: Aerobactin synthetase IucA (Klebsiella pneumoniae, hypervirulent); test: IucA enzyme inhibition, biochemical, LOPAC library, absorbance readout (AID 1346212); conditions: IucA enzyme assay, absorbance (OD) readout; stronger effect = lower value;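 tested at 8 µM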;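 further: 100% = no compound wells and 0% = no enzyme wells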
# [10] = growth inhibition of DIPG glioma cells, dose response, cell-based, SU-DIPG-XIII, MIPE4.0, CellTiter-Glo, qHTS (AID 1347061; cut-off not given, nearly all actives have AC50 up to about 37 µM;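 further: cells exposed to compound for 48 hours before readout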); conditions: SU-DIPG-XIII viability, CellTiter-Glo ATP luminescence
# [11] = growth inhibition of DIPG glioma cells, dose response, cell-based, JHH-DIPG-1, MIPE4.0, CellTiter-Glo, qHTS (AID 1347062; cut-off not given, nearly all actives have AC50 up to about 27 µM); conditions: JHH-DIPG-1 viability, CellTiter-Glo ATP luminescence
# [12] = growth inhibition of DIPG glioma cells, dose response, cell-based, SU-DIPG-XIII, MIPE5.0, CellTiter-Glo, qHTS (AID 1347064; cut-off not given, nearly all actives have AC50 up to about 23 µM); conditions: SU-DIPG-XIII viability, CellTiter-Glo ATP luminescence
# [13] = viability loss in pontine glioma line – cell-based, SU-DIPG-XXV, MIPE5.0, CellTiter-Glo, qHTS, dose response (AID 1347065; cut-off not given, nearly all actives have AC50 up to about 26 µM;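 further: cells exposed to compound for 48 hours before ATP readout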); conditions: CellTiter-Glo ATP luminescence
# [14] = JHH-DIPG-1 glioma cell viability, MIPE5.0 library, CellTiter-Glo luminescence, qHTS (AID 1347067; cut-off not given, nearly all actives have AC50 up to about 26 µM;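 further: cells exposed to compound for 48 hours before readout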); conditions: JHH-DIPG-1 glioma viability, CellTiter-Glo ATP luminescence
# [15] = SU-DIPG-XXV glioma cell viability, MIPE5.0 library, qHTS (AID 1347068; cut-off not given, nearly all actives have IC50 up to about 30 µM)
# [16] = inhibitors of Cryptococcus chitosan production, flow cytometry, Cibacron Brilliant Red staining (AID 1347148); conditions: Cryptococcus neoformans chitosan, stronger effect = lower value; at 10 µM unless noted;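 further: compound exposure lasted three days at 37 degrees C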
# [17] = viability rescue of complex I mutant cybrids, primary screen, cell-based, galactose medium, ATP luminescence (AID 1645843;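 active means z-score of at least 1.8 in each of two replicates, scored against plate mean and spread of sample wells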;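 further: positive z means more ATP and so rescue of galactose-driven cybrid death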); conditions: complex I mutant cybrid cells, 72 h, stronger effect = higher value
# [18] = target: ATP-dependent translocase ABCB1 (Homo sapiens) (UniProt P08183); test: MDR1 (ABCB1) efflux transporter inhibition, cell-based (AID 377; in the data active means fluorescence slope change above about 50%); conditions: MDR1-expressing cells, fluorescent substrate accumulation slope; stronger effect = higher value; concentration not given here
# Sequence of ATP-dependent translocase ABCB1 (Homo sapiens) (P08183 whole entry, looked up): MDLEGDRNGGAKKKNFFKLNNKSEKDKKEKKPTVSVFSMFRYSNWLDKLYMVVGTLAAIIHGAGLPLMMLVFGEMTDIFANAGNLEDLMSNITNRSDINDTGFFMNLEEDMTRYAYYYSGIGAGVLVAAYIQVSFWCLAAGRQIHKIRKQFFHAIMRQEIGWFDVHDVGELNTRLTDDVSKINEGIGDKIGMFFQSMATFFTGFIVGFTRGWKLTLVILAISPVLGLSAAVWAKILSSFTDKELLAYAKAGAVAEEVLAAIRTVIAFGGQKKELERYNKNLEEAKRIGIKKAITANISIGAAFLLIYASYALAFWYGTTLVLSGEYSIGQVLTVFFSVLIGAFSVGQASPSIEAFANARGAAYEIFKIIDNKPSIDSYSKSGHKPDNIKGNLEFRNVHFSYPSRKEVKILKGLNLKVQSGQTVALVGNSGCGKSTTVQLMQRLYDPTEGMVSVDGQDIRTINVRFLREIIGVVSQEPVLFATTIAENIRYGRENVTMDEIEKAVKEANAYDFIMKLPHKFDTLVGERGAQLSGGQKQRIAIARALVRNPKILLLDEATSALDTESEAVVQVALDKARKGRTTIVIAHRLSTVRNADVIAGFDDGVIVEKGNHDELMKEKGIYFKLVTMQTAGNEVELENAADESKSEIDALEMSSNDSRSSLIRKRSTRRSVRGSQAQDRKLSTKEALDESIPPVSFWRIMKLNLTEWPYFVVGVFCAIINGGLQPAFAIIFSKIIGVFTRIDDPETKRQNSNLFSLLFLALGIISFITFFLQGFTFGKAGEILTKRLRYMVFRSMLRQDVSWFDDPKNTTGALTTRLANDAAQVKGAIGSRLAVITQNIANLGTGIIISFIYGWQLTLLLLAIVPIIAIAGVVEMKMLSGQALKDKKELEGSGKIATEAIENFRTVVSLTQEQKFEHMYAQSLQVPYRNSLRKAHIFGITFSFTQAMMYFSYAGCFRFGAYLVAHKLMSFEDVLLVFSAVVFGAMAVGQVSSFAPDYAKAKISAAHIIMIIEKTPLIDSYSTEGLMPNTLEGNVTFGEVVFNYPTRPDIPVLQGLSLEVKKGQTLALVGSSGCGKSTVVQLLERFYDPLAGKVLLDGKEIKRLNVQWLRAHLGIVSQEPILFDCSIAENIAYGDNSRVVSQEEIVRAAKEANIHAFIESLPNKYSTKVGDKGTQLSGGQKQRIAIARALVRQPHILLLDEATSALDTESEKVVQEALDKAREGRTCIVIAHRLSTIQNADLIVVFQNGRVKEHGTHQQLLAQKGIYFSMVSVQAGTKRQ
# [19] = phospholipid biosynthesis inhibitors in animal cells, primary screen, cell-based, LOPAC library, screen 4 (AID 1347384); conditions: phospholipid biosynthesis inhibition screen, at 10 µM
# [20] = survival rescue of mitochondrial mutant cells in low glucose, primary screen, MELAS cybrids, Rieske KO mouse fibroblasts, CellTiter-Glo (AID 1508586;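 active means mean z-score across replicates of 1.96 or higher in either the MELAS or the Rieske mutant cell line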;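 further: z relative to plate mean and SD of compound and empty wells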)
# [21] = suppressors of polyQ aggregation in yeast, 75Q-TubU reporter (AID 1593); conditions: Yeast 75Q polyglutamine aggregation reporter
# [22] = rescue of polyQ-huntingtin neuronal dysfunction in worms, whole organism, C. elegans mechanosensory neurons, N-terminal huntingtin (AID 1599); conditions: touch response, stronger effect = higher value
# [23] = inhibitors of mitochondrial cytochrome c release, biochemical, purified mitochondria (AID 1603); conditions: stronger effect = lower value;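 further: mouse liver mitochondria challenged with calcium chloride; signal normalized to the plate average as 100%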
# [24] = inhibitors of polyQ protein aggregation (AID 1604); conditions: polyglutamine-induced protein aggregation inhibition assay; stronger effect = higher value; tested at 2.5 µM
# [25] = enhancers of glutamate uptake in motor neurons, MN-1 cell line (AID 1612); conditions: MN-1 motor neuron cells, stronger effect = higher value;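 further: tested at 1 µM final; 0% = mean of DMSO vehicle wells on each plate; positive means more glutamate uptake than control and negative means less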
# [26] = reducers of polyQ inclusions in PC12 cells, cell-based, NGF-treated PC12, GFPQ80 (AID 1614); conditions: PC12 NGF-treated GFP-polyQ80 inclusion reduction;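 further: lower means fewer inclusions and 0 means no inclusions at all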
# [27] = suppressors of polyglutamine aggregation in yeast, 75Q-TubH (AID 1616); conditions: S. cerevisiae 75Q-TubH polyglutamine aggregation suppression; stronger effect = higher value
# [28] = measured here: epithelial PC-3E GFP cell survival
# [29] = measured here: mesenchymal TEM4-18 mCherry cell survival
# [30] = measured here: relative caspase fold change +Dox/-Dox
# [31] = measured here: total cells with miR-34 induction, stronger effect = lower value
# [32] = measured here: total cells without miR-34 induction
compound,measurement,setting,value
C#C[C@@H]1CC2C3CCC4=C[C@@H](OC(C)=O)CCC4C3CC[C@]2(C)[C@H]1OC(C)=O (some centres not stated),parasite load remaining,[1],19.4% (inactive)
same,viability,[1],101%
same,red/green cell ratio (normalised),[2],0.9 (inactive)
same,normalised cell number,[2]; [28],1.25
same,normalised cell number,[2]; [29],1.12
same,fold change,[3]; stronger effect = lower value,0.854 (inactive)
same,fold change,[3]; [30],3.71
same,cell count,[3]; [31],11300
same,cell count,[3]; [32],13200
C/C(O)=C(\C#N)C(=O)Nc1cc(Br)ccc1Br,period change,[4],0.265 h (inactive)
same,survival,[5],124 (inactive)
same,inhibition,[6],1% (inactive)
same,fluorescence ratio (interference),[7],1 (inactive)
same,remaining activity,[8],116% (inactive)
same,remaining activity,[9],112% (inactive)
same,outcome,[10],inactive
same,outcome,[11],inactive
same,outcome,[12],inactive
same,outcome,[13],inactive
same,outcome,[14],inactive
same,outcome,[15],inactive
same,fold change,[3]; stronger effect = lower value,1.11 (inactive) and 0.867 (inactive)
same,fold change,[3]; [30],0.986 and 2.29
same,cell count,[3]; [31],5190 and 8220
same,cell count,[3]; [32],4660 and 9480
same,fold fluorescence,[16],3.51 [at 138.9 µM] (inactive)
same,z-score,[17],2.97 (active)
C[C@]12N[C@H](Cc3ccccc31)c1ccccc12,fluorescence slope change,[18],55.9% (active)
same,period change,[4],0.055 h (inactive)
same,survival,[5],15.6 (inactive)
same,parasite load remaining,[1],44.8% (inactive) and 97.8% (inactive)
same,viability,[1],70.4% and 87.5%
same,inhibition,[6],-1% (inactive)
same,fluorescence ratio (interference),[7],1 (inactive)
same,remaining activity,[8],117% (inactive)
same,remaining activity,[9],89.7% (inactive)
same,fold change,[3]; stronger effect = lower value,1.14 (inactive) and 0.978 (inactive) and 0.959 (inactive)
same,fold change,[3]; [30],0.783 and 1.01 and 0.875
same,cell count,[3]; [31],10200 and 8980 and 9270
same,cell count,[3]; [32],8990 and 9190 and 9660
same,outcome,[19],inactive
same,z-score,"[20]; MELAS cybrid survival, CellTiter-Glo 48 h, stronger effect = higher value",0.143 (inactive)
same,z-score,"[20]; Rieske KO mouse fibroblast survival, CellTiter-Glo 72 h",0.47
same,z-score,[17],-0.205 (inactive) and 0.805 (inactive)
c1ccc2sc(C3(N4CCCCC4)CCCCC3)cc2c1,period change,[4],-0.2 h (inactive)
same,inhibition,[6],-3% (inactive)
same,fluorescence ratio (interference),[7],1 (inactive)
same,remaining activity,[8],107% (inactive)
same,remaining activity,[9],110% (inactive)
same,fold change,[3]; stronger effect = lower value,0.986 (inactive)
same,fold change,"[3]; stronger effect = lower value, cell number ratio, induced over uninduced",0.965 (inactive)
same,fold change,[3]; [30],1.78 and 0.772
same,cell count,[3]; [31],8350 and 7790
same,cell count,[3]; [32],8470 and 8070
same,outcome,[19],inactive
same,z-score,[17],-1.48 (inactive) and -1.21 (inactive)
CC(=O)O[C@H]1C[C@H](O[C@H]2[C@@H](O)C[C@H](O[C@H]3[C@@H](O)C[C@H](O[C@H]4CC[C@@]5(C)C(CCC6C5C[C@@H](O)[C@]5(C)[C@@H](C7=CC(=O)OC7)CC[C@]65O)C4)O[C@@H]3C)O[C@@H]2C)O[C@H](C)[C@H]1O[C@@H]1O[C@H](CO)[C@@H](O)[C@H](O)[C@H]1O (some centres not stated),score,[21],1.1
same,rescue above control,[22],3.88
same,cytochrome c release ratio,[23],0.86
same,inhibition of aggregation,[24],100%
same,glutamate uptake change,[25],-5.55%
same,inclusion score,[26],3
same,aggregation suppression score,[27],1.31
same,parasite load remaining,[1],31.4% (inactive) and 0.905% (inactive)
same,viability,[1],50.8% and 15.3%
same,red/green cell ratio (normalised),[2],0.22 (inactive)
same,normalised cell number,[2]; [28],0.27
same,normalised cell number,[2]; [29],0.06
same,fold change,[3]; stronger effect = lower value,0.6 (active)
same,fold change,[3]; [30],2.31
same,cell count,[3]; [31],258
same,cell count,[3]; [32],431
